Values joined by “and” are separate entries in the source; they are usually repeats but may differ in a detail not shown here. Equal entries are not always repeated. Results filed as inconclusive are left out. Active and inactive are the calls of the source. Unless noted, the call rests on the fitted dose curve; in most records, active means well fitted curve in the direction sought with a large enough effect; inconclusive means small, poorly fitted or top-dose-only effect, or another doubt; inactive means no such curve, though single readings can be large; an effect the other way counts as inactive or inconclusive.

Experiment [1] in a line: qHTS Assay for Lipid Storage Modulators (AID 1519; calls by dose curve; on activity change, negative = inhibition: on the % scale 0 is the no-effect control and ±100 the full control effect). The following applies: Drosophila S3 cells, BODIPY lipid droplet/cell ratio, laser cytometry, cells loaded with oleic acid. In a few lines: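 Cells seeded at 5,000 per well were treated with compounds over a concentration series and loaded with oleic acid (400 uM, as added). Lipid droplet fluorescence (488 nm excitation, 500-530 nm channel) was read by laser-scanning cytometry and normalized to 20 uM Triacsin C.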
(In general: Quantitative high-throughput screening tests each substance at several concentrations.)

The nature of experiment [2]: Validation of Assay for Modulators of Lamin A Splicing (AID 1459; active means well fitted curve in the direction sought with a large enough effect in the signal ratio; the % refers to the signal ratio;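 further: cells exposed to compound for two days before reading; 0% is about no effect; ratio rise marks activators and ratio drop marks inhibitors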). The following applies: Lamin A splicing dual RFP/GFP fluorescence reporter; series mostly up to 9.22 µM. In a few lines:
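HeLa S3 lamin A-EGFP/DsRed2 stable clone, 600 cells/well, Opti-MEM 2% FBS; compounds by pin tool; 48 hrs, 37 °C/5% CO2; Acumen 488 nm scan, objects 10-100 um; GFP/RFP intensity ratio.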

Experiment [3] addresses DNA repair nuclease/redox regulator APEX1 (Homo sapiens) (UniProt P27695). Briefly: qHTS Validation Assay for Inhibitors of the Human Apurinic/apyrimidinic Endonuclease 1 (APE1) (AID 1705;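 further: TAMRA fluorescence gain over two minutes as APE1 cuts a quenched THF abasic duplex; on the % scale 0 is the no-effect control and ±100 the full control effect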). As to conditions: purified APE1 endonuclease activity, fluorescence, titration; series mostly up to 57.1 µM. An outline of the steps: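 qHTS, 1536-well. APE1 + cpd 15 min RT → 50 nM TAMRA/BHQ-2 THF-abasic dsDNA substrate → kinetic fluorescence, 3 reads/60 s; delta(read3−read1) = reaction progress. No-enzyme buffer = negative control.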

The nature of experiment [4]: Counterscreen for APE1 Inhibitors: Fluorescent Dye Displacement Validation Assay (AID 1707).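 Further: plate controls were ThO with dsDNA and no compound for no effect and ThO without dsDNA for full effect.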 The following applies: fluorescent dye displacement from DNA; series mostly up to 57.1 µM. An outline of the steps:
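Assay buffer: Tris-HCl pH7.5 with 50mM NaCl, 2 mM MgCl2, 0.01% Tween-20. Dye 250 nM, duplex 50 nM final. Readout: decrease in ThO endpoint fluorescence, 480 nm excitation, 540 nm emission.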
On the technique in general: Counterscreens check selectivity or assay interference.

Experiment [5] in a line: qHTS for differential inhibitors of proliferation of Plasmodium falciparum line 7G8 (AID 1815).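 Further: parasite growth measured after three days of incubation.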 Further: potency means the concentration at half of the fitted maximal effect.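 On activity change, negative = inhibition: plate controls were vehicle wells for no effect and reference inhibitor wells for full effect.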 As to conditions: Plasmodium falciparum 7G8 proliferation inhibition; series mostly up to 28.7 µM.
Experiment [6] in a line: qHTS for differential inhibitors of proliferation of Plasmodium falciparum line Dd2 (AID 1882).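 Further: plate controls were DMSO vehicle for no effect and 0.29 µM artemisinin for full effect; nearly all actives have a fitted effect of over 65% in size.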 As to conditions: Potency: Plasmodium falciparum Dd2 proliferation inhibition; series mostly up to 28.7 µM. An outline of the steps: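 Dd2-infected erythrocytes (0.3% parasitemia, 2.5% hematocrit final) incubated with compound 72 h at 37 C, 5% CO2; lysed with saponin/Triton buffer containing SYBR Green I, incubated overnight in the dark, then read by fluorescence (485/535 nm). Normalized to 0.29 uM artemisinin and DMSO.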

Experiment [7] deals with ATP-dependent DNA helicase Q1 (Homo sapiens) (UniProt P46063). The experiment can be described thus: qHTS Validation Assay for Inhibitors of RecQ-Like Dna Helicase 1 (RECQ1) (AID 2353).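 Further: plate controls were DMSO vehicle for no effect and enzyme-free control for full effect.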 The following applies: recombinant RECQ1 helicase DNA unwinding assay; series mostly up to 25.6 µM. In a few lines:
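50 nM RECQ1T1 preincubated 15 min with compound in Tris pH 8.0 buffer with MgCl2, DTT, Tween-20 and 2.5 ug/ml poly(dI-dC); started with 200 nM TAMRA/BHQ-2 forked duplex and 2 mM ATP. Unwinding read as fluorescence (525/598 nm), two reads 2 h apart.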

For experiment [8], the target named is RecQ-like DNA helicase BLM (Homo sapiens) (UniProt P54132). The experiment can be described thus: qHTS Validation Assay for Inhibitors of Bloom's syndrome helicase (BLM) (AID 2364).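 Further: plate controls were DMSO vehicle for no effect and enzyme-free control for full effect.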 As to conditions: BLM helicase DNA unwinding, fluorescence, in vitro; series mostly up to 57.1 µM. In a few lines: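 Forked 20-bp duplex substrate (200 nM, TAMRA/BHQ-2) plus 2 mM ATP added after 15 min compound preincubation with 50 nM enzyme, pH 8.0, poly(dI-dC) 2.5 ug/ml. Strand separation followed by fluorescence (525/598 nm) over 2 h, normalized to enzyme-free and DMSO controls.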

Experiment [9] concerns the target alpha-glucosidase (Oryza sativa, rice) (UniProt Q653V4). Briefly: Counterscreen for Glucocerebrosidase Inhibitors: qHTS Assay for Rice alpha-Glucosidase at pH 5.0 (AID 997).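 Further: 0% = full activity with enzyme and -100% = basal without enzyme.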 The following applies: rice alpha-glucosidase enzyme activity; series mostly up to 76.9 µM. In a few lines: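 Rice alpha-glucosidase (4 nM final) with 400 uM 4-methylumbelliferyl-alpha-D-glucopyranoside in citrate buffer pH 5.0, 20 min at room temperature, stopped at pH 10; fluorescence 365/440 nm, compounds 0.7 nM–77 uM, AC50 from Hill fits.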

Experiment [10] deals with Endonuclease 4 (Escherichia coli (strain K12)) (UniProt P0A6C1). Briefly: Counterscreen for APE1 Inhibitors: qHTS Validation Assay for Inhibitors of Endonuclease IV (AID 1708). Further: on the % scale 0 is the no-effect control and ±100 the full control effect. The following applies: E. coli endonuclease IV, DNA cleavage fluorescence; series mostly up to 57.1 µM. An outline of the steps:
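qHTS concentration-response format; LOPAC1280 tested under APE1-screen conditions. 2 nM enzyme, 15 min compound preincubation at RT, then 50 nM TAMRA/BHQ-2 abasic substrate; kinetic fluorescence read, three reads at 60 s intervals.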

The nature of experiment [11]: qHTS for differential inhibitors of proliferation of Plasmodium falciparum line GB4 (AID 1816).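 Further: parasite growth measured after 72 h incubation; 0% = vehicle DMSO and -100% = reference inhibitor.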 As to conditions: Potency: Plasmodium falciparum GB4 proliferation inhibition; series mostly up to 28.7 µM.
The nature of experiment [12]: qHTS for differential inhibitors of proliferation of Plasmodium falciparum line 3D7 (AID 1876).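 Further: parasite growth measured after three days of culture; 0% = vehicle wells and -100% = reference inhibitor wells.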 As to conditions: P. falciparum 3D7 proliferation inhibition; series mostly up to 28.7 µM.
The nature of experiment [13]: qHTS for differential inhibitors of proliferation of Plasmodium falciparum line D10 (AID 1877).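 Further: parasites grown with compound for 72 h before DNA staining; plate controls were vehicle wells for no effect and reference inhibitor wells for full effect.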 As to conditions: series mostly up to 28.7 µM.
Experiment [14] is described as follows: qHTS for differential inhibitors of proliferation of Plasmodium falciparum line HB3 (AID 1886).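 Further: parasites grown with compound for 72 h before SYBR Green readout; plate controls were vehicle for no effect and reference inhibitor for full effect.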 As to conditions: Potency: Plasmodium falciparum HB3 proliferation inhibition; series mostly up to 28.7 µM.
A short description of experiment [15]: qHTS Assay for Modulators of Human Peripheral Myelin Protein 22 (PMP22) Expression/Activity (AID 1967; active means well fitted curve in the direction sought with a large enough effect in the signal ratio; the % refers to the signal ratio;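 further: 0% = untreated cells and 100% end not stated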). As to conditions: Cell-based PMP22 reporter, dual-color luciferase ratio, 0% = compound-free control cells, mouse Pmp22 promoter in mouse Schwann cells; series mostly up to 115 µM. In a few lines:
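Luminescence ratio of Pmp22 promoter-driven green luciferase to EF-alpha-driven red luciferase, in engineered mouse MSC80 Schwann cells, served as read-out. Compounds were incubated 24h; untreated cells defined 0% Activity; curves were classified by r2, magnitude and activity.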

Experiment [16] has as its target Ferritin light chain (Equus caballus) (UniProt P02791). Briefly: qHTS Validation Assay for Identification of Novel General Anesthetics (AID 2323). Further: on the % scale 0 is the no-effect control and ±100 the full control effect. The following applies: horse apoferritin, anesthetic-site fluorescent probe displacement; series mostly up to 76.9 µM. In a few lines:
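Fluorescence at 535 nm (excitation 380 nm) reported loss of 1-AMA binding to horse-spleen apoferritin (10 uM) in PBS with 50% saturated 1-aminoanthracene, after 10 min room-temperature incubation with compound; values from Hill fits of normalized response.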

Experiment [17] can be described thus: Cytometric Cell-Based qHTS for Inhibitors of the mTORC1 Signaling Pathway in MEF (Tsc2-/-, p53-/-) Cells (AID 2660).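 Further: Tsc2 and p53 null MEFs carrying empty vector with compound for 24 h; percent of cells above a phospho-rpS6 to PI ratio cutoff in each well; plate controls were DMSO for no effect and rapamycin for full effect.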 As to conditions: mTORC1 pathway cytometry; series mostly up to 38.3 µM. In a few lines: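 Cells are plated, treated with compound for 24 hrs at 37 degree Celsius, then fixed, blocked and immunostained for phospho-rpS6 Ser235/236. Propidium iodide counterstain follows. Per-well % positive cells is derived from the PI-normalized phospho-S6 signal.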

Experiment [18] is described as follows: High Content Imaging Cell-Based qHTS for Inhibitors of the mTORC1 Signaling Pathway in MEF (Tsc2-/-, p53-/-) Cells (AID 2666).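 Further: percent of cells scored positive for phospho-rpS6 Ser235/236 immunostaining by imaging.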 The following applies: at 38.3 µM (top of the series). In a few lines:
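Cells were plated, dosed with compound after 24 hrs, and incubated another 24 hrs at 37 degree Celsius. Fixed cells were immunostained for phospho-rpS6 Ser235/236 and counterstained, and the normalized signal was scored as % active cells against rapamycin and DMSO controls.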

Experiment [19] in a line: qHTS for differential inhibitors of proliferation of Plasmodium falciparum line W2 (AID 1883).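 Further: parasites grown with compound for 72 h before lysis and staining; 0% = vehicle wells and -100% = control inhibitor wells.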 The following applies: Potency: Plasmodium falciparum W2 proliferation inhibition; series mostly up to 28.7 µM.
A short description of experiment [20]: qHTS Assay for Identification of Small Molecule Inducers of Hypoxia Response (AID 2120; active means well fitted curve in the direction sought with a large enough effect in the signal ratio, with a control signal flat, not every such curve was filed as active; the % refers to the signal ratio; further: 0% is about no effect). The following applies: hypoxia response reporter cells, beta-lactamase ratio readout; series mostly up to 104 µM. In a few lines:
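ME-180 HRE-bla cells plated in Opti-MEM/0.5% dialyzed FBS, rested 4-5 h, then dosed with compound titrations by pin tool. After 17 h at 37 degrees C, CCF4 dye loaded 2.5 h at RT; 460/530 nm ratio gave %Activity and AC50.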

The mark [21] stands for this setting: measured here: cell count channel max response.
Where [22] appears, read: measured here: lipid channel max response.

Chain of DNA repair nuclease/redox regulator APEX1 (Homo sapiens) (P27695 whole entry, looked up): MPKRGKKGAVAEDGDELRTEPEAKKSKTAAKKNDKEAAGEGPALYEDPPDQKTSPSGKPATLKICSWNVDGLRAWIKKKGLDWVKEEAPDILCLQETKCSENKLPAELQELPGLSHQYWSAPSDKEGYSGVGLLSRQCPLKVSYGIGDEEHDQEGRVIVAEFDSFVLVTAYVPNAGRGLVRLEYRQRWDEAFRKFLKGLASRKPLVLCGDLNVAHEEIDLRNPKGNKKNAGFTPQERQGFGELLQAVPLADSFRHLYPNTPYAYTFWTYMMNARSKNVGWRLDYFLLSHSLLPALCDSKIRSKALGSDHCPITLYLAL
Chain of RecQ-like DNA helicase BLM (Homo sapiens) (P54132 whole entry, looked up): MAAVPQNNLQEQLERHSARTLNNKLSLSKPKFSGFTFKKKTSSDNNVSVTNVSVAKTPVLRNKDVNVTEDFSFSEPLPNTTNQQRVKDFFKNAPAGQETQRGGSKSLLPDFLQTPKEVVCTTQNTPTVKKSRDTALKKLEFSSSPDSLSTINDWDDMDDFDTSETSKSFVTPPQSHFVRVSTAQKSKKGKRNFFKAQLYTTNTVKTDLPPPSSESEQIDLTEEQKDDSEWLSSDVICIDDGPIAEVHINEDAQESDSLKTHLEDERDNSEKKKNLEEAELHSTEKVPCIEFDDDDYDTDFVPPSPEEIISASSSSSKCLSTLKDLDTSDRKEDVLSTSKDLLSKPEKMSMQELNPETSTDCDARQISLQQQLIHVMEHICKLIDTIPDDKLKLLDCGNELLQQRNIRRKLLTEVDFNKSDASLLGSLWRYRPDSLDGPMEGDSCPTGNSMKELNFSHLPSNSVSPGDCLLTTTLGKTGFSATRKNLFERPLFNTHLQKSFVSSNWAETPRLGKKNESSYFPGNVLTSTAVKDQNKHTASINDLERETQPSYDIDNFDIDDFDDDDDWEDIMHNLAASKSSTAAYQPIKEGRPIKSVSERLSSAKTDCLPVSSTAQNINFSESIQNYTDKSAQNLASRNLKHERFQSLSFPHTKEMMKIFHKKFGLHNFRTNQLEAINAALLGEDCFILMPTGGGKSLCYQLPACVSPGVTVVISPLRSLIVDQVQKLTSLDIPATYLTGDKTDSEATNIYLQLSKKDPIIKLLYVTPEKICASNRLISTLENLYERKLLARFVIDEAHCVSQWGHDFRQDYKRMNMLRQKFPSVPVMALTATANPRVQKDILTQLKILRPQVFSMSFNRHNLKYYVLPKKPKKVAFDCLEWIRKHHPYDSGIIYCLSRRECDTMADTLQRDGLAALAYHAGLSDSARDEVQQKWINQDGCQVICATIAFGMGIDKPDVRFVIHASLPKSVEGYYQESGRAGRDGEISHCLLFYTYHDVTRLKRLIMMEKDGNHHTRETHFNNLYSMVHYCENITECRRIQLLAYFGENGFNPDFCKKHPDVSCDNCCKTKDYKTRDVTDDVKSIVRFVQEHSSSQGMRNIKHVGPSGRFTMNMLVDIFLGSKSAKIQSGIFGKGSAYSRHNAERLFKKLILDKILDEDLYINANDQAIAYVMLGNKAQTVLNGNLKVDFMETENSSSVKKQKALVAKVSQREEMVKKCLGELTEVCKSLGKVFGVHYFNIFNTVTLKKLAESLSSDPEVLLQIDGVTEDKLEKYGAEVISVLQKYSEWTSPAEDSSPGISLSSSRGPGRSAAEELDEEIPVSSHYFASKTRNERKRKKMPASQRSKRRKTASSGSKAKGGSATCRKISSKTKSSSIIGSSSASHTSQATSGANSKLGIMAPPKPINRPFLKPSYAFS
Chain of ATP-dependent DNA helicase Q1 (Homo sapiens) (P46063 whole entry, looked up): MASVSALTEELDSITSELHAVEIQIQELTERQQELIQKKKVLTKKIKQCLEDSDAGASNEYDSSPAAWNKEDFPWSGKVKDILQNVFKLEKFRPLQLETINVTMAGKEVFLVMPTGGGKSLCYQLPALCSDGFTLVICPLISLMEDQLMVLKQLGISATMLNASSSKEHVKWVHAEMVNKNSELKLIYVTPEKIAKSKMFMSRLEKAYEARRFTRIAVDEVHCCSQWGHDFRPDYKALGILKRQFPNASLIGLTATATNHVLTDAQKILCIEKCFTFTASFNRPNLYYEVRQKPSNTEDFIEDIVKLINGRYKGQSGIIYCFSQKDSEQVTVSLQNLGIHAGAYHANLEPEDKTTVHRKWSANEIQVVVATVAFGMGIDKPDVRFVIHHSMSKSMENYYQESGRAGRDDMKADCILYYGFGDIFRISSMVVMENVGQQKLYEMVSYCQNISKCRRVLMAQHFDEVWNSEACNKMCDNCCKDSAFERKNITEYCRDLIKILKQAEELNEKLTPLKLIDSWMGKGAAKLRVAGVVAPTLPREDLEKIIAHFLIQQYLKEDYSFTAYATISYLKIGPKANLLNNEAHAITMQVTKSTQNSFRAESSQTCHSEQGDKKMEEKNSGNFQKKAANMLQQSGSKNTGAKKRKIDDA
Chain of Ferritin light chain (Equus caballus) (P02791 2-175 limits assumed): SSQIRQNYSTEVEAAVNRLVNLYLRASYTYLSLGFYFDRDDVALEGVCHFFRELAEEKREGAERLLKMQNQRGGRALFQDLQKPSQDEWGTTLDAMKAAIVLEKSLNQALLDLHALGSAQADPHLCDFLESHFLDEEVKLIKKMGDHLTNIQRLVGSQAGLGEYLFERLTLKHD

With `O=C(O)/C=C(\CC(=O)O)C(=O)O`, in experiment [1] (at 57.5 µM (top of the series)), the activity change, negative = inhibition is 3.99% (inactive). Also, the max response in [1] (setting [21]) is -7.3%; in experiment [1] (setting [22]), 1.94%.
In the case of `COc1cccc2c1[C@@H]1CN(CCCCn3c(=O)[nH]c4c(sc5ncc(-c6ccccc6)nc54)c3=O)C[C@@H]1CO2`, the result in [2], in experiment [3], in experiment [4], in experiment [7] and in experiment [8] was inactive. In addition, the activity change, negative = inhibition in experiment [1] (at 57.5 µM (top of the series)) is 0.568% (inactive). Besides, the max response in experiment [1] (setting [21]) was found to be 7.98%; in experiment [1] (setting [22]), 9.55%. Moreover, the Potency in experiment [5] is 11.2 µM (active). For the same molecule, in experiment [6], the Potency result is “inactive”.
For the molecule `C1N2CN3CN1CN(C2)C3`, the activity change, negative = inhibition in [1] (at 57.5 µM (top of the series)) was 4.78% (inactive). The max response in experiment [1] (setting [21]) is -0.0775%; in experiment [1] (setting [22]), 6.42%.
On to `COc1ccccc1N1CCN(CCN2C(=O)CC3(CCCC3)CC2=O)CC1`, for which the outcome in experiment [9], in experiment [2], in [3], in [4], in experiment [10] and in experiment [15] was inactive. Also, the outcome in experiment [16], in experiment [7], in experiment [8], in experiment [17] and in [18] was inactive. The Potency result in [11], in experiment [12], in experiment [13], in experiment [6] and in experiment [14] was “inactive” in each case.
For the molecule `CN(C(=O)C(Cl)Cl)c1ccc(OC(=O)c2ccco2)cc1`, the activity change, negative = inhibition in [1] (at 25.7 µM (top of the series)) was -19.5% (inactive). Further, the max response is -11.9% in experiment [1] (setting [21]) and -28.6% in experiment [1] (setting [22]).
Consider `Nc1ncnc2nc[nH]c12`, for which the activity change, negative = inhibition in experiment [1] (at 57.5 µM (top of the series)) was 6.5% (inactive). Also, the max response was 12.7% in [1] (setting [21]) and 22.5% in [1] (setting [22]).
With `OC(CCCN1CCCCC1)(c1ccccc1)c1ccccc1`, in experiment [1] (at 25.7 µM (top of the series)), the activity change, negative = inhibition is -0.646% (inactive). In addition, the max response in [1] (setting [21]) was 10.3%; in [1] (setting [22]) it was 9.61%.
As to `CCOC(=O)NNc1nncc2ccccc12`, the activity change, negative = inhibition in [1] (at 25.7 µM (top of the series)) was 0.543% (inactive). The max response in [1] (setting [21]) was -3.66%; in experiment [1] (setting [22]) it was -3.48%.
On to `Cc1ccc2c(Cl)cc(Cl)c(O)c2n1`, for which the activity change, negative = inhibition in experiment [1] (at 57.5 µM (top of the series)) is 4.67% (inactive). In addition, the max response in experiment [1] (setting [21]) is -3.23%; in experiment [1] (setting [22]) it was 2.66%.
Take `NC(N)=NCCCCN=C(N)N`: the outcome in [9], in [2], in experiment [3], in [4], in experiment [10] and in [15] was inactive. For the same molecule, the molecule was called inactive in [16], in experiment [7], in [8], in [17] and in experiment [18]. Also, the activity change, negative = inhibition is -0.421% (inactive) in [1] (at 25.7 µM (top of the series)); -1.91% (inactive) and 4.1% (inactive) and 0.28% (inactive) in experiment [1] (at 57.5 µM (top of the series)). Besides, the Potency result in experiment [5], in experiment [11], in experiment [12], in experiment [13], in experiment [6] and in [19] was “inactive” each time.
With `Cc1ccc(O)cc1`, in experiment [1] (at 57.5 µM (top of the series)), the activity change, negative = inhibition is 6.36% (inactive). The max response in experiment [1] (setting [21]) came out at 10.2%; in experiment [1] (setting [22]), 20.7%.
For the molecule `Cc1cc(C(C)(C)C)c(O)c(C(C)(C)C)c1`, in [1] (at 57.5 µM (top of the series)), the activity change, negative = inhibition was 4.82% (inactive). In addition, the max response in experiment [1] (setting [21]) amounted to 4.25%; in experiment [1] (setting [22]) it was 10.5%. In [20], the result was inactive.
On to `CCN(CC)CCOc1ccc(/C(=C(\Cl)c2ccccc2)c2ccccc2)cc1`, for which, in [1] (at 57.5 µM (top of the series)), the activity change, negative = inhibition is -1.21% (inactive). Further, the figures for the max response in experiment [1] (setting [21]) and in experiment [1] (setting [22]) were 9.36% and 11.5%, respectively.

For the origin of these results see PubChem BioAssay (NCATS).
